# Laboratory results taken from PubChem BioAssay AID651593 (National Center for Advancing Translational Sciences (NCATS), 2012).
# Among all 1,100 compounds or so, about 860 (78%) were called active. Roughly 19% stayed inconclusive and do not appear here. So high a share suggests a set chosen from earlier hits. The list shows a part of the results. A number with no mark means an inactive call. The call rests on the fitted dose curve; in most records, active means well fitted activation curve with a large enough effect; inconclusive means small, poorly fitted or top-dose-only effect; inactive means flat fitted curve, though single readings scatter.
# Experiment: qHTS of Nrf2 Activators: Hit Validation in Primary Assay; further: nearly all actives have a fitted effect of over 70% in size; on activation: 0% is about no effect
# Settings: Nrf2/ARE reporter cell assay; Potency: activation; series mostly up to 46.1 µM; activation: at the top concentration
# Source text: Many diseases have some form of oxidative stress injury and ties to inflammation, causing a host of problems for the patient. The antioxidant response element (ARE) plays an important role in alleviating the harmful effects of oxidative stress. The antioxidant response element (ARE) is a transcriptional regulatory element involved in the activation of genes coding for a number of antioxidant proteins and detoxifying enzymes. These enzymes work in concert to protect tissues from oxidative insults and chemical toxicities in human hepatocytes and immune cells. The protective effects of ARE activation are primarily triggered through Nrf2 (NF-E2-related factor) binding to and activating AREs. It is known that Nrf2 controls the production of over 250 antioxidant and detoxification proteins (Hu et al., 2006), thereby protecting tissues by increasing cellular antioxidant content and suppressing inflammatory signaling pathways. The transcription factor Nrf2 is a central link between oxidative chemicals, such as phenolic antioxidants and electrophilic compounds, and the activation of ARE. Nrf2 levels are constitutively low as a consequence of its interaction with Keap1, which targets its degradation (Zipper and Mulcahy, 2002). Electrophiles react with key cysteine residues in Keap1, releasing Nrf2 and allowing its translocation to the nucleus. Once within the nucleus, Nrf2 complexes with coactivators such as p300, and binds to the AREs to induce gene transcription of cytoprotective enzymes, resulting in the prevention of toxicity. Activation of Nrf2 protects tissues by increasing cellular antioxidant content and suppressing inflammatory signaling pathways. Identifying novel and potent Nrf2 activators by using the AREc32 cell line to detect ARE activation by small molecules will lead to the identification and development of probes to study protective pathways in multiple tissues. These specific probes are essential to study the ARE pathway, and eventually to determine whether this pathway does activate genes that could protect against a host of diseases, including cardiovascular diseases, obesity, diabetes, Alzheimer's, and Parkinson's disease.
# This project's aim is to identify novel and potent Nrf2 activators by using the AREc32 cell line to detect ARE activation by small molecules, which will lead to the identification and development of probes to study the ARE pathway.
# NIH Chemical Genomics Center [NCGC]
# NIH Molecular Libraries Probe Centers Network [MLPCN]
# Assay Submitter (PI): Curtis Klaassen, University of Kansas Medical Center
# Quantification of ARE activation after compound treatment was measured by the Steady-Glo Luciferase (R) assay system (Promega) in AREc32_fluc stable cells. The Steady-Glo reagent acts by cell lysis and generation of a luminescent signal proportional to ARE activation, through the luciferase reporter in the AREc32 stable cell line. AREc32_fluc cells were harvested from T225 flask and resuspended in phenol red free OPTI-MEM medium with 5% FBS. Then 5 microL of 200,000 cells/mL resuspended cells were dispensed into each well of white, solid bottom, 1536-well tissue culture-treated plates using a Multidrop Combi dispenser. After overnight culture at 37 degrees C with 5% CO2, a total of 23 nL of compounds at 5 selected concentrations from the MLSMR/Sytravon or positive control (40 uM stock of CDDO-IM and 2 mM of tBHQ) in DMSO was transferred to each well of the assay plate using a pintool (Kalypsys, San Diego, CA), and the plates were further incubated at 37 degrees C with 5% CO2 for 24 hours. After that, 2 microL of Steady Glo luminescent substrate mix (Promega) was added to each well. The plate was incubated at room temperature for 30 minutes. The plates were measured on a ViewLux plate reader (PerkinElmer) with clear filter.
# Potency means the concentration at half of the fitted maximal effect.
SMILES,Potency,activation [%]
O=C1C(=Cc2ccccc2[N+](=O)[O-])Cc2ccccc21,4.61 µM (active),–
Cc1c(C(=O)NCc2ccco2)oc2c(Cl)cccc12,1.46 µM (active),–
CC(=O)Nc1nc2cccc([N+](=O)[O-])c2s1,1.84 µM (active),–
CNc1ccc(-c2nc(-c3ccco3)no2)cc1[N+](=O)[O-],1.84 µM (active),–
O=C1c2ccccc2C(=O)c2c(Nc3ccc(CCO)cc3)ccc(O)c21,2.31 µM (active),–
C[C@H]1CCC[C@]2(C)C[C@H]3OC(=O)C(CN4CCCCCC4)[C@H]3C=C12 (stereo partly specified),5.8 µM (active),–
Cc1ccccc1C(=O)Nc1nc2c(C)csc2c(=O)s1,2.91 µM (active),–
COc1ccc(Cl)cc1C(=O)O/N=C(\N)c1ccncc1,6.51 µM (active),–
Cc1nnc2n1N=CC=C(c1ccccc1)S2,3.66 µM (active),–
O=[N+]([O-])c1ccccc1/C=N/Nc1nccnc1Cl,16.4 µM (active),–
Cc1cc(SCC(=O)c2cccs2)nc2ccccc12,2.59 µM (active),–
N/C(=N\OC(=O)c1cccc2ccccc12)c1cccnc1,–,5.33
CSc1nc(N)nc(SCC(=O)c2ccccc2)c1C#N,7.31 µM (active),–
N=c1oc2ccccc2cc1-c1nc(-c2ccccc2)cs1,3.66 µM (active),–
COC(=O)c1sccc1NC(=O)c1cccc(Cl)c1,20.6 µM (active),–
Cc1nnc(NC(=O)/C=C/c2ccco2)s1,8.2 µM (active),–
CSc1ccccc1NC(=O)c1cc(-c2cccs2)on1,2.91 µM (active),–
C=C(C)CNC(=S)N/N=C(\C)c1ccc(Cl)s1,2.59 µM (active),–
COc1ccc(Cl)cc1NC(=O)C1COc2ccccc2O1 (stereo unspecified),2.91 µM (active),–
COc1cccc(NC(=O)c2cc(Cl)nnc2Cl)c1,18.4 µM (active),–
O=C(Nc1ccc2ccccc2c1)c1ccc(Br)o1,2.91 µM (active),–
Cc1ccc(S(=O)(=O)/N=C(/NNC(=O)c2cccc(Cl)c2)c2ccccc2)cc1,18.4 µM (active),–
Cc1cc(=O)oc2cc(NC(=O)c3ccccc3Cl)ccc12,2.91 µM (active),–
O=[N+]([O-])c1cccc(C=NN=Cc2ccccc2O)c1,8.2 µM (active),–
O=C(c1ccc(S(=O)(=O)Cc2cc(F)ccc2F)c([N+](=O)[O-])c1)N1CCCC1,7.31 µM (active),–
O=C(CN1CCN(Cc2ccccc2Cl)CC1)N/N=C/C=C/c1ccco1,2.59 µM (active),–

SMILES,Potency,activation [%]
O=C(Nc1nc2c(Cl)cccc2s1)c1ccc([N+](=O)[O-])o1,3.66 µM (active),–
O=C(CSc1nnc(-c2ccco2)c(-c2ccco2)n1)c1ccccc1,5.17 µM (active),–
O=C(C=Cc1ccco1)c1ccc2ccccc2c1,2.59 µM (active),–
CCOC(=O)c1cnc(-c2ccccc2)nc1-c1ccccc1,9.2 µM (active),–
O=[N+]([O-])c1cccc(N2Cc3ccccc3C2)c1,20.6 µM (active),–
COCCn1c(C(F)(F)F)ccc(NC(=O)c2ccccc2)c1=O,2.31 µM (active),–
COc1cc(OC)c(NC(=O)c2ccco2)cc1Cl,13 µM (active),–
O=C(NC(=S)Nc1cccc2cccnc12)c1cccs1,2.91 µM (active),–
Cc1[nH]c2ccccc2c1N=Nc1ccccc1F,4.11 µM (active),–
CCOc1ncccc1C(=O)NNC(=O)c1ccc(NS(=O)(=O)c2cccs2)cc1,2.59 µM (active),–
O=C(N=Nc1c(O)[nH]c2ccc(Br)cc12)c1ccco1,3.26 µM (active),–
Cc1ccc(CNC(=O)c2sccc2-n2cccc2)cc1,5.17 µM (active),–
Clc1cccc(Cc2c(-c3ccccc3)nc3c4ccccc4ccn23)c1,11.6 µM (active),–
Nc1nccc(/C=C/c2c(F)cccc2Cl)n1,9.2 µM (active),–
O=C(/C=C\c1ccc2c(c1)OCO2)CC1(O)C(=O)Nc2ccccc21 (stereo unspecified),23.1 µM (active),–
N=c1n(CCN2CCOCC2)c2ccccc2n1CC(=O)c1cccc([N+](=O)[O-])c1,2.91 µM (active),–
COC(=O)c1cc2c(s1)-c1cc(F)ccc1OC2,9.2 µM (active),–
Cn1c(SCC(=O)N/N=C/C=C\c2ccccc2[N+](=O)[O-])nc2ccccc21,0.366 µM (active),–
CC1Oc2ccccc2OC1C(=O)Nc1ccccn1 (stereo unspecified),2.91 µM (active),–
Cc1ccc(S(=O)(=O)c2nc(S(C)(=O)=O)sc2N2CCC3(CC2)OCCO3)cc1,10.3 µM (active),–
O=C(Nc1nnc(-c2cccs2)s1)c1cccc(F)c1,2.31 µM (active),–
C(=N/n1c2ccccc2c2ccccc21)/c1ccco1,2.31 µM (active),–
c1ccc(-c2cnc(-c3ccccc3)nn2)cc1,13 µM (active),–
O=C(Oc1cccc(-c2cnc3ccccc3n2)c1)c1ccco1,3.26 µM (active),–
COc1ccc(S(=O)(=O)N2CCN(C(=O)c3ccc([N+](=O)[O-])o3)CC2)cc1,5.8 µM (active),–
O=C(Cn1cnc2ccccc21)N/N=C/C(Br)=C/c1ccccc1,20.6 µM (active),–

SMILES,Potency,activation [%]
N#CC(=C1C=CC(=NO)C(Cl)=C1)c1ccccc1,5.17 µM (active),–
c1ccc(CSc2nccc(-c3ccco3)n2)cc1,20.6 µM (active),–
O=C(N/N=C/c1ccsc1)c1ccc2ccccc2n1,16.4 µM (active),–
COC(=O)c1cc2nc(-c3ccccc3)cc(C(F)(F)F)n2n1,6.51 µM (active),–
c1cncc(-c2noc(-c3cccc4ccccc34)n2)c1,1.16 µM (active),–
COc1ccccc1Cc1c(-c2ccco2)nc2c3ccccc3ccn12,7.31 µM (active),–
NC(=O)c1c(NC(=O)c2ccc([N+](=O)[O-])o2)sc2c1CCCC2,2.91 µM (active),–
O=C1C(=Cc2cccc(F)c2)Cc2ccccc21,13 µM (active),–
O=C(Nc1c(O)c2ccccc2[nH]c1=O)c1ccco1,7.31 µM (active),–
CCCCC1C(=O)N(c2ccccc2)N(c2ccc(O)cc2)C1=O (stereo unspecified),–,4.73
Brc1ccc2nc(-c3ccco3)c(Cc3ccsc3)n2c1,20.6 µM (active),–
S=C(NNc1ccc2ccccc2c1)NC1CCCCC1,13 µM (active),–
Cc1sc2ncnc(Sc3nnnn3-c3ccccc3)c2c1C,–,15.9
COc1ccc(NC(=O)CSc2ccc(-c3ccco3)nn2)cc1OC,5.17 µM (active),–
O=Cc1c(Sc2ccccn2)nc2ccccn2c1=O,20.6 µM (active),–
Cc1cc(C)c(C#N)c(SCC(=O)c2ccccc2)n1,14.6 µM (active),–
S=c1[nH]nc(-c2ccncc2)n1/N=C/C=C/c1ccco1,8.2 µM (active),–
O=C(Nc1ccccc1C(=O)N/N=C/c1ccco1)c1ccc(F)cc1,2.31 µM (active),–
Cn1c(=O)c2nc(-c3ccccc3)oc2c2ccccc21,1.84 µM (active),–
CCOc1cc(/C=C/c2ccc3cccc([N+](=O)[O-])c3n2)cc(Cl)c1O,0.517 µM (active),–
O=C(Oc1ccccc1/C=C\C(=O)c1cc2ccccc2o1)c1ccccc1,4.61 µM (active),–
CNC(=O)C1CCN(S(=O)(=O)c2c(C)noc2/C=C/c2ccccc2F)CC1,9.2 µM (active),–
COC(=O)c1sccc1NC(=O)c1ccccc1,20.6 µM (active),–
O=C(/C=C/c1ccco1)Nc1ccc(-c2nc3ccccc3[nH]2)cc1,1.3 µM (active),–
CCOC(=O)c1sc(NC(=O)c2ccccc2F)c(C(N)=O)c1C,2.31 µM (active),–
O=c1oc2ccc(Br)cc2cc1-c1nc2ccccc2o1,23.1 µM (active),–

SMILES,Potency,activation [%]
Cc1csc(NC(=O)c2cc(-c3ccco3)nc3ccccc23)n1,2.59 µM (active),–
CCCCn1c(O)c(N=Nc2ccccn2)c2ccccc21,2.91 µM (active),–
CCOc1ccc(Br)cc1-c1noc(-c2cccs2)n1,2.31 µM (active),–
FC(F)(F)c1cc(-c2ccco2)nc(-n2nnc3ccccc32)n1,2.59 µM (active),–
N#Cc1cccn1-c1nccc(-c2cccs2)n1,4.61 µM (active),–
O=C(CC(=O)c1ccccn1)c1ccccc1,3.66 µM (active),–
Cc1csc2nc(NC(=O)c3ccccc3)sc(=O)c12,8.2 µM (active),–
Fc1cccc2sc(Nc3nc4ccccc4s3)nc12,2.31 µM (active),–
Cc1cccc2cc3c(nc12)-c1ccccc1C3=O,10.3 µM (active),–
COC(=O)c1sccc1NC(=O)c1ccccc1F,18.4 µM (active),–
Nc1ccc2c(Cl)cc(Cl)cc2c1,2.31 µM (active),–
O=C1CSC(=S)N1Cc1cccnc1,10.3 µM (active),–
NC(=O)c1oc2ccccc2c1NC(=O)c1ccccc1,2.59 µM (active),–
Brc1cc2c(cc1/C=N/Nc1nc3ccccc3s1)OCO2,2.31 µM (active),–
COc1ccc(N2CCCC2)c(NC(=O)c2ccc([N+](=O)[O-])o2)c1,6.51 µM (active),–
O=C(CCN1C(=O)c2cccc3cccc(c23)C1=O)Nc1ccon1,4.61 µM (active),–
COc1cccc(C(=O)Oc2ccccc2/C=C\C(=O)c2cc3ccccc3o2)c1,3.66 µM (active),–
CCOc1ccsc1C(=O)NNC(=O)c1ccco1,5.8 µM (active),–
COc1ccc(Cl)cc1C(=O)O/N=C(\N)c1ccccn1,2.91 µM (active),–
Cc1c(NC(=O)Nc2cccs2)cccc1[N+](=O)[O-],11.6 µM (active),–
CC(=O)Oc1c(-c2ccco2)oc2ccccc2c1=O,0.651 µM (active),–
O=S(=O)(c1ccc(F)cc1)c1snnc1-c1ccccc1,18.4 µM (active),–
Cc1ccc([N+](=O)[O-])cc1NC(=O)c1ccccc1,7.31 µM (active),–
